From PubChem BioAssay (NCI)
Several values for one entry are separate records, joined by “and”; a condition that tells them apart may be missing. Equal values may be shown once. This is part of a sample that, as a whole, favours compounds with a hit. Of some 79,000 tested, about 15% had one in any assay. A number with no mark means an inactive call. Activity calls are given as the source filed them. Cut-off read from the data, not from the text of the source: active = growth inhibition above about 70%; inactive = the rest.

test: NCI Yeast Anticancer Drug Screen. Data for the cln2 rad14 strain (AID 165);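 note: 0% = growth equal to vehicle treated cultures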; conditions: S. cerevisiae cln2 rad14 strain, at 50.0 µM, hits give high values
Summary of the method: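 Yeast carrying cln2 and rad14 alterations (cell cycle control and DNA damage repair) were exposed to compounds. Growth inhibition was measured against vehicle-treated controls.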

Structure (SMILES) | growth inhibition
CO[C@H]1Nc2c(ccc(C)c2O)C(=O)N2C=C(/C=C/C(N)=O)C[C@@H]12 | 90.2% (active)
COC(=O)c1ccccc1NP(=O)(O)Oc1ccccc1 (tested in a mixture with another compound) | -32.5%
CC1([N+](=O)[O-])COP(=O)(NCC2CCCO2)OC1 (centres undefined) | -4.1%
CCCCCCC(=O)O[C@H]1CC[C@H]2[C@@H]3CCC4C/C(=N/NC(=O)c5cccc6c(=O)c7ccccc7[nH]c56)C=C(C)[C@]4(C)[C@H]3CC[C@]12C (some centres undefined) | 24.7%
CC(C)C(NC(=O)CCl)C(=O)O (centres undefined) | -11.4%
Clc1ccc([As](c2ccc(Cl)cc2)c2ccc(Cl)cc2)cc1 | 13.7%
CC(C)(C)C(=O)CC(=O)C(C)(C)C.[Cl][Sb]1([Cl])[c]2ccccc2Cc2cccc[c]21 | -13.8%
NCC1OC(OC2C(CO)OC(OC3C(O)C(N)CC(N)C3OC3OC(CN)C(O)C(O)C3N)C2O)C(N)C(O)C1O (centres undefined) | 3%
O=NN(CCF)C(=O)NCCO | 12.4%
O=C(Oc1ccc(S(=O)(=O)F)cc1Cl)c1ccc([N+](=O)[O-])cc1 | 92.8% (active)
CC(=O)c1ccccc1O | -13.4% and 2.05%
O=c1oc2cc(O)ccc2c(O)c1C(c1ccccn1)c1c(O)c2ccc(O)cc2oc1=O | -1.85%
CN1C2CCCC1CC(=O)C2 | -22.4%
O=C(O)C(F)(F)C(F)(Cl)C(F)(F)C(F)(Cl)C(F)(F)C(F)(Cl)C(F)(F)Cl (centres undefined) (tested in a mixture with another compound) | 9.7% and 27.6%
CC(=O)CC1(OC(=O)C2C(C=C(C)C)C2(C)C)C(=O)Nc2ccccc21 (centres undefined) | 8.85%
Cc1ccc(O)c(CN2CCN(Cc3cc(C)ccc3O)CC2)c1 | -2.15%
CC(=O)C(C(C)=O)C(C)=O.CC(=O)C(C(C)=O)C(C)=O.CC(=O)C(C(C)=O)C(C)=O.[Cr] | 7.25%
COc1ccc(/C=C\[N+](=O)[O-])cc1OCc1ccccc1 | -13.6%
[Cl][Pd]([Cl])([Cl])[Cl].[NH-]CC[NH-].[NH-]CC[NH-].[Pd+2] | -3.5%
Oc1cc(Br)c(O)c(Br)c1 | -11%
N.N.N.N.[Co+3].[O-][Cl+3]([O-])([O-])[O-].[OH3+].[OH3+] | 13.9%
CC(=O)C1(c2ccccc2)CCNCC1 | 11.9%
COc1ccc(CC2C3=C(CCCC3)CCN2C)cc1 (centres undefined) | 21.8%
O=C(NCCNC(=O)Nc1ccccc1S(=O)(=O)F)Nc1ccccc1S(=O)(=O)F | 6.55%

test: NCI Yeast Anticancer Drug Screen. Data for the bub3 strain (AID 167); conditions: S. cerevisiae bub3 mutant strain, at 50.0 µM, hits give high values
Summary of the method: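 In this screen, a yeast mutant lacking normal mitotic checkpoint function is challenged with compound. Relative growth versus vehicle gives the inhibition value.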

Structure (SMILES) | growth inhibition
O=C(c1ccccc1)C1C(C(=O)c2ccccc2)N1Cc1ccccc1 (centres undefined) | 27.2% and 9%
c1ccc2c(c1)ccc1[s+]cccc12 | 16.1%
CC(C)N(C(=O)SCC(Cl)=C(Cl)Cl)C(C)C | -12.3%
CC(C)(Cl)[N+](=O)[O-] | -5.45%
CC(C)NC(C)C(C)c1ccccc1 (centres undefined) | -10.2%
[Pd].[Pd].[S-]CC[S-].[S-]CC[S-].c1ccc([PH+](c2ccccc2)c2ccccc2)cc1.c1ccc([PH+](c2ccccc2)c2ccccc2)cc1 | -2.35%
N.N.O=P([O-])([O-])CN(CP(=O)([O-])[O-])CP(=O)([O-])[O-].[Pt+2] | 1.15%
CC1(CCl)COP(=O)(NN)OC1 (centres undefined) | 12%
O=[P+](O)c1ccccc1 | -4.65% and -2%
O=P1(N(CCCl)CCCl)Oc2c(Cl)cc(Cl)c(Cl)c2Cc2c(Cl)c(Cl)cc(Cl)c2O1 | -14.2%
CN(C)P(=O)(N(C)C)N(C)CO | 18.2%
O=C(O)c1cc(Cc2ccc(O)c(C(=O)O)c2)ccc1O | -13.4% and 33.9%
Cc1cccc(NC(=O)C(=O)C2C(=O)NC(=O)NC2=O)c1C | 20.2%
C=C1C(=O)OC2CC3(C)OC3CC/C(C)=C/C(OC(C)=O)C12 (centres undefined) | 45.1%
CCn1/c(=N\N=O)sc2ccccc21 | -35.3%
COC(=O)c1cccc(S(=O)(=O)F)c1 | 20.1%
CO[C@H]1Nc2c(ccc(C)c2O)C(=O)N2C=C(/C=C/C(N)=O)C[C@@H]12 | 90.3% (active)
COC(=O)c1ccccc1NP(=O)(O)Oc1ccccc1 (tested in a mixture with another compound) | -2.7%
CC1([N+](=O)[O-])COP(=O)(NCC2CCCO2)OC1 (centres undefined) | 0.35%
CCCCCCC(=O)O[C@H]1CC[C@H]2[C@@H]3CCC4C/C(=N/NC(=O)c5cccc6c(=O)c7ccccc7[nH]c56)C=C(C)[C@]4(C)[C@H]3CC[C@]12C (some centres undefined) | 8.45%

Structure (SMILES) | growth inhibition
CC(C)C(NC(=O)CCl)C(=O)O (centres undefined) | -2.55%
Clc1ccc([As](c2ccc(Cl)cc2)c2ccc(Cl)cc2)cc1 | 30.5%
CC(C)(C)C(=O)CC(=O)C(C)(C)C.[Cl][Sb]1([Cl])[c]2ccccc2Cc2cccc[c]21 | 0.75%
NCC1OC(OC2C(CO)OC(OC3C(O)C(N)CC(N)C3OC3OC(CN)C(O)C(O)C3N)C2O)C(N)C(O)C1O (centres undefined) | 15.4%
O=NN(CCF)C(=O)NCCO | 1.75%
O=C(Oc1ccc(S(=O)(=O)F)cc1Cl)c1ccc([N+](=O)[O-])cc1 | 60%
CC(=O)c1ccccc1O | -16.9% and 3.7%
O=c1oc2cc(O)ccc2c(O)c1C(c1ccccn1)c1c(O)c2ccc(O)cc2oc1=O | -17.4%
CN1C2CCCC1CC(=O)C2 | -3.55%
O=C(O)C(F)(F)C(F)(Cl)C(F)(F)C(F)(Cl)C(F)(F)C(F)(Cl)C(F)(F)Cl (centres undefined) (tested in a mixture with another compound) | -2.15% and -2%
CC(=O)CC1(OC(=O)C2C(C=C(C)C)C2(C)C)C(=O)Nc2ccccc21 (centres undefined) | 23.1%
Cc1ccc(O)c(CN2CCN(Cc3cc(C)ccc3O)CC2)c1 | 14.4%
CC(=O)C(C(C)=O)C(C)=O.CC(=O)C(C(C)=O)C(C)=O.CC(=O)C(C(C)=O)C(C)=O.[Cr] | -3.6%
COc1ccc(/C=C\[N+](=O)[O-])cc1OCc1ccccc1 | 7.2%
[Cl][Pd]([Cl])([Cl])[Cl].[NH-]CC[NH-].[NH-]CC[NH-].[Pd+2] | 26.4%
Oc1cc(Br)c(O)c(Br)c1 | 36.4%
N.N.N.N.[Co+3].[O-][Cl+3]([O-])([O-])[O-].[OH3+].[OH3+] | -6%
CC(=O)C1(c2ccccc2)CCNCC1 | -3.9%
COc1ccc(CC2C3=C(CCCC3)CCN2C)cc1 (centres undefined) | 17.6%
O=C(NCCNC(=O)Nc1ccccc1S(=O)(=O)F)Nc1ccccc1S(=O)(=O)F | -32.1%
